Compounds with a hit are over-represented: about 3.5% of the library has one in this group of screens.
Pf apPOL block – Pf-apPOL DNA polymerase inhibition; Recombinant Pf-apPOL, molecular beacon fluorescence, 1.5 h; inhibition, % at 10 µM; actives 0.25% (n = 210,000); AID 1794808
mHTT-CaM PPI inh – mHTT-calmodulin interaction abrogation; inhibition, % at 15 µM; AlphaScreen His-mHTT/GST-CaM binding, luminescence; actives 3.6% (n = 190,000); P42858
A number is an active result; . = inactive; / = no result shown; ! = repeats disagree. No stated cut-off is given here; in the data, active means inhibition above about 50%; inactive means the rest.

SMILES	Pf apPOL block	mHTT-CaM PPI inh
O=C(Nc1cc(Cl)cc(Cl)c1)c1ccc(F)c(S(=O)(=O)NCc2ccc(F)cc2)c1	.	53
Cn1c(SCC(=O)O)nnc1-c1ccc(NC(=O)c2ccccc2Cl)cc1	85	.
CCC(C)NC(=O)N1CCC2(CC1)Nc1cc(F)ccc1-n1cccc12 (stereo not given)	.	.
N#Cc1ccccc1N=Cc1cc2c(cc1[N+](=O)[O-])OCO2	.	.
COc1ccc(OC)c(NC(=O)Cn2nc3c(cc2=O)CC(C)CC3)c1 (stereo not given)	.	.
CCOC(=O)N1CCN(C(c2ccc(SC)cc2)c2c(O)cc(C)n(CC)c2=O)CC1 (stereo not given)	.	69.2
COc1ccc(-c2c(C)oc3c(CN4CCCC4)c(O)ccc3c2=O)cc1	.	.
CN1C(=O)CC(C(=O)O)SC1=Nc1ccc(Br)cc1 (stereo not given)	.	.
CCCCOc1ccc(S(=O)(=O)NCc2ccc3c(c2)OCO3)cc1	.	.
CCN(CC)S(=O)(=O)c1ccc(-c2csc(=Nc3cccc(C)c3)n2CCCO)cc1	.	64.0
Cc1ccccc1NC(=O)CN(c1cc(C(F)(F)F)ccc1Cl)S(C)(=O)=O	.	.
N#CC1=C(N)OC2=C(C(=O)CC(c3ccccc3)C2)C1c1ccsc1 (stereo not given)	.	.
Nc1cc(C2CCN(C(=O)c3ccccc3F)CC2)no1	.	.
NC(=O)c1ccc(Nc2nnc(-c3ccc(O)cc3)c3ccccc23)cc1	.	.
COCn1c(COc2cc(C)ccc2C(C)C)nc2ccccc21	.	.
CCOc1nccnc1N1CCC(NC(=O)NCc2ccccc2)C1 (stereo not given)	.	.
CN(C)c1ccc(/C=C/C=C/c2cc[n+](C)cc2)cc1	.	60.0
Cc1ccccc1CC(=O)N1CCC(c2nc(-c3ccncc3)no2)C1 (stereo not given)	.	.
COc1ccc(-n2cc(C(=O)N3CCN(c4ccccc4F)CC3)c3ccccc3c2=O)cc1	.	.
Cc1nc(C)c(-c2nnc(NC(=O)CCOc3ccccc3)o2)s1	.	63.6
Cc1nc2ncccn2c1-c1csc(NCc2ccccc2)n1	.	.
CCOc1ccc(N/C=C/C(=O)c2cccs2)c([N+](=O)[O-])c1	.	.
Cc1ccc(C)c(C2=NN(C(=O)CN3CCOCC3)C(c3ccccc3C)C2)c1 (stereo not given)	.	85
CCN1C(=Cc2ccc3ccc(C)cc3[n+]2C)Sc2ccccc21	/	.
O=C(c1cccc([N+](=O)[O-])c1)N1CCN(c2cccc(Cl)c2Cl)CC1	.	74
SMILES	Pf apPOL block	mHTT-CaM PPI inh
O=C(NC1(C(F)(F)F)Oc2ccc(Cl)cc2O1)N1CCCCCC1 (stereo not given)	.	.
Cc1nc2ccc3nc(NC(=O)c4ccccc4Cl)sc3c2s1	.	72.0!
Cc1ccc2c(C)cc(Cl)nc2c1C	/	.
Cc1ccc(-n2c(=O)n(CC(C)C)c(=O)c3c2ncn3CC2CC2)cc1	.	.
CCN(c1cccc(C)c1)S(=O)(=O)c1ccc2c(c1)CC(C)N2C(C)=O (stereo not given)	.	.
Cc1ccccc1NC(=O)CN1CCC(c2nc(-c3ccncc3)no2)CC1	.	.
CC(=O)Nc1cc(C(=O)N2CCN(C3CCCCC3)CC2)c2ccc(C)nc2c1	.	.
CCOc1ccc(-c2c(C#N)c(N)nc(SCC(=O)c3ccc(O)c(O)c3)c2C#N)cc1	.	69.0
COc1ccccc1/C=C1\SC(=O)N(CN2CCCC2)C1=O	.	70.0
O=C(O)CC(NS(=O)(=O)c1ccc(F)c(Cl)c1)c1ccc(F)cc1 (stereo not given)	.	.
Cc1ccc(Oc2ccc(NC(=O)C3CCC(N4C(=O)C5C6C=CC(C6)C5C4=O)CC3)cc2)cc1 (stereo not given)	.	.
CC1CCN(Cc2csc(N3CCN(C(=O)C4CCCO4)CC3)n2)CC1 (stereo not given)	.	.
Cc1cc(C)c2c(-n3cccc3)c(C(=O)N(C)C)sc2n1	.	.
CC(C)(C)c1ccc(OCNC(=O)c2ncn[nH]2)cc1	.	73
CC1CCC(N2CC(=O)N(C3CCCC3)C(c3ccc(F)cc3)C2=O)CC1 (stereo not given)	.	.
CCN(CC)c1ccc(/C=C2/C(=O)N(c3ccc(C)c(C)c3)N=C2C)cc1	.	86.0
O=C(OCC1OC(O)C(O)(COC(=O)c2cc(O)c(O)c(O)c2)C1O)c1cc(O)c(O)c(O)c1 (stereo not given)	64	/
COc1ccc(C(=O)N/C(=C\c2ccc3c(c2)OCO3)C(=O)NC(CCSC)C(=O)O)cc1 (stereo not given)	.	.
O=Cc1ccc(-c2c(-c3ccccc3)oc3c2C(OCCCCO)CCC3)o1 (stereo not given)	.	61
Cc1cccc(N2CCN(C(=O)C3CCCN(c4cc(=O)n(C)c(=O)n4C)C3)CC2)c1C (stereo not given)	.	51.1
Oc1ccc(Cl)cc1C1=NNC(c2ccc(Br)cc2)C1 (stereo not given)	.	75.0
O=C(O)CCN1C(=O)C(=O)C(=C(O)c2ccc(Cl)cc2)C1c1ccccc1[N+](=O)[O-] (stereo not given)	.	.
CN(C)c1nc2cc(C(=O)N3CCCC3)sc2n1-c1ccccc1	.	50.1

Assay outcomes deposited in PubChem by University of Kansas High Throughput Screening Laboratory.
